Compound activity: PubChem, Broad Institute
HIV Env fusion: inhibitors of HIV-1 Env-driven cell-cell fusion, primary screen, HeLa-JRFL effector, CEM21 target cells, luciferase. 360,000 compounds, 1.1% hits. inhibition, % at 12.3 µM;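 active = mean replicate inhibition score of at least 50 and every replicate individually at or above 50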
GSIS activator: GLuc luminescence reporter in INS-1E cells, primary screen for activators of glucose-dependent secretion of insulin | INS-1E GLuc reporter insulin secretion, 2-3 h | activation, % at 16.6 µM | 370,000 compounds, 0.61% hits | AID 743287, 2014;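 active = lowest replicate activation of at least 40%, so every replicate reaches that level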
PGC1a acetyl inh: inhibitors of PGC1a acetylation signal, primary screen, cell-based, U2OS, AlphaScreen, inhibitor mode. AlphaScreen anti-acetyl-lysine; with virally co-expressed GCN5 acetyltransferase. inhibition, % at 15.6 µM. 350,000 compounds, 0.17% hits. AID 651687, 2012;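 active = every replicate shows inhibition of at least 40%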
NSD2 inh: NSD2 histone methyltransferase inhibitors, primary screen, biochemical, AlphaScreen, single concentration, set 2; 310,000 compounds, 0.54% hits; NSD2 peptide methylation, 120 min; inhibition, % at 12.5 µM; in the data active = inhibition above about 50%
AF4-AF9 inh: inhibitors of AF4 peptide binding to AF9, primary screen, biochemical, AlphaScreen, biotin-AF4 peptide, FLAG-AF9, single point. inhibition, % at 10 µM. 350,000 compounds, 0.47% hits. AID 651704, 2012;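 active = every replicate reaching a set inhibition limit, whatever the replicate mean, cut at about 25% in these data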
Target sequence (P42568 whole entry, looked up): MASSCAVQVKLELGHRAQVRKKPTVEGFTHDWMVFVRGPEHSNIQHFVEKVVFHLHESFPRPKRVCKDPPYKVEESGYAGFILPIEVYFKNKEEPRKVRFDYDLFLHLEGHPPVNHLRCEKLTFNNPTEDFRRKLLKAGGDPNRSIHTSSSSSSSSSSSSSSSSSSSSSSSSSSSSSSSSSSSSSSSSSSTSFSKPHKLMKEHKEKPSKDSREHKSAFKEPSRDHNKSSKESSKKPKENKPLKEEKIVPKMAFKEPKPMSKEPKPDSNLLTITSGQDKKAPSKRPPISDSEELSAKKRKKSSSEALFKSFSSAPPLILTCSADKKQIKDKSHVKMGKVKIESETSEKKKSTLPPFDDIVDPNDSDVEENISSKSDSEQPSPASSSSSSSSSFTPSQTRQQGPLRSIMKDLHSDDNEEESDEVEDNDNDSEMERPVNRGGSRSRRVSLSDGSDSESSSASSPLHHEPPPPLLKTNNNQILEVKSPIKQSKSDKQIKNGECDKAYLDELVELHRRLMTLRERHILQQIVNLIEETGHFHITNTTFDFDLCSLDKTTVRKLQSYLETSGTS
Hits are given with their value; i = inactive; nt = no result shown; [ ] = another dose, or the depositor's remark. Only some compounds are listed: those with a hit (about 2.1% of all), similar ones and a draw of the others.

SMILES | HIV Env fusion | GSIS activator | PGC1a acetyl inh | NSD2 inh | AF4-AF9 inh
COc1ccc2cc3[n+](cc2c1O)CCc1cc2c(cc1-3)OCO2 | i | i | nt | nt | i
CCOc1ccc(CCNC(=O)COC(=O)c2cccnc2OCC)cc1OCC | i | 60.5 | i | i | nt
Cc1ccc(NC(=O)CCC(=O)c2cccs2)cc1F | i | i | nt | i | i
C[C@@H]1CCCCO[C@@H](CN(C)Cc2ccc(C(=O)O)cc2)[C@H](C)CN([C@@H](C)CO)C(=O)c2cc(NS(=O)(=O)c3cccs3)ccc2O1 | i | i | i | nt | i
COc1ccc(C(=O)COC(=O)CSCc2c(C)noc2C)cc1OC | nt | 55 | i | i | i
Cc1cc(=O)oc2cc(OC(C)C(=O)NCCCn3ccnc3)ccc12 (stereo not given) | i | i | i | i | i
COC(=O)[C@]12C[C@H](CC(=O)N3CCCC3)C(=O)N(CCC3=CCCCC3)C1=C[C@H](C(C)(C)C)O[C@@H]2C | i | 294.0 | nt | nt | i
CCOC(=O)[C@@H]1[C@H]2COc3cc(OC)ccc3[C@H]2N2C(=O)N(c3cccc(F)c3)C(=O)[C@@]12C | 95.3 | i | i | nt | nt
Cc1c(C)n(CCN(C)C)c2ccc(C(=O)OCCN(C)C)cc12 | nt | i | nt | i | i
CN1CCN(C2=Nc3cc(Cl)ccc3Nc3ccccc32)CC1 | i | nt | i | nt | i
COC(=O)[C@]12C[C@H](CC(=O)NCCCN3CCCC3=O)C(=O)N(CCC3=CCCCC3)C1=C[C@H](C(C)(C)C)O[C@@H]2C | i | nt | nt | nt | i
Cc1ccc(Cl)cc1N1CCN(C(=O)c2cc3c(=O)n(C)c4ccccc4c3n2C)CC1 | i | i | nt | nt | i
CCN(CCC(=O)O)c1ccccc1 | nt | 63.3 | i | i | nt
O=c1c2ccccc2sn1-c1ccccc1F | i | 86 | nt | nt | i
Cc1ccccc1-n1sc2cc(F)ccc2c1=O | i | 45 | i | i | i
CC(C)N1CC(C(=O)Nc2ccc(S(=O)(=O)N3CCCCC3)cc2)CC1=O (stereo not given) | i | i | i | i | i
C[C@@H]1CN([C@H](C)CO)C(=O)Cc2cc(NC(=O)CCCCCC(=O)Nc3ccccc3N)ccc2O[C@@H]1CN(C)Cc1ccc(Oc2ccccc2)cc1 | 56[16.7 µM] | i | i | nt | i
CC(=O)C1(O)CCC2C3CC(C)C4=CC(=O)C=CC4(C)C3(F)C(O)CC21C (stereo not given) | i | i | i | i | i
COC(=O)c1ccc(N(C(=O)CNC(=O)c2ccco2)C(C(=O)NCC2CCCO2)c2ccc(OC)c(OC)c2)cc1 (stereo not given) | i | i | nt | i | i
O=C(N/N=C/c1cc(Br)cc(Br)c1O)c1cccc(S(=O)(=O)N2CCOCC2)c1 | i | i | i | i | i
Cc1c(N=C2C=C(Br)C(=O)C(Br)=C2)c(=O)n(-c2ccccc2)n1C | i | i | i | i | i
O=C(O)COc1ccc2c3c(c(=O)oc2c1)CCC3 | nt | 130.5 | i | i | nt
Cc1cccc(N2CCN(C(=O)c3cccn4c(=O)c5c(C)c(C)sc5nc34)CC2)c1C | i | 156.0 | i | i | nt
OC[C@H]1O[C@@H](n2cnc3c(NCc4ccco4)ncnc32)[C@H](O)[C@@H]1O | i | nt | i | nt | i
CC[C@@]12C(=O)N(c3cccc(Cl)c3)C(=O)N1[C@H](c1ccc(Br)cc1)[C@@H]1C(=O)N(C(C)(C)C)C(=O)[C@@H]12 | 83.9 | i | i | nt | i
SMILES | HIV Env fusion | GSIS activator | PGC1a acetyl inh | NSD2 inh | AF4-AF9 inh
COc1oc(-c2ccccc2)nc1C(F)(F)F | nt | i | i | i | nt
C[C@@H]1CN([C@@H](C)CO)C(=O)c2cc(N(C)C)ccc2O[C@@H]1CN(C)Cc1ccc2c(c1)OCO2 | i | i | i | nt | i
CC(C)(C)NC(=O)C1CC(=O)OC1(C)C (stereo not given) | nt | i | nt | nt | nt
CCOC(=O)C1CCCCN1C(=O)CCc1c(C)nc2cc(-c3ccccc3)nn2c1C (stereo not given) | 61 | i | i | nt | i
CC(=O)c1sc(Nc2cccc(C)c2)nc1C | i | i | nt | i | i
CCN(CC)C(=O)c1cn(CCC#N)nc1-c1ccc2c(c1)OCCO2 | i | i | nt | i | i
CCN1CCCC1CNC(=O)c1ccc2c(c1)NC(=O)/C(=C\c1ccc(OC)c(OC)c1)S2 (stereo not given) | i | i | nt | i | 40.0
CCOCCCNC(=O)Cn1nc(-c2ccc(OC)c(OC)c2)ccc1=O | i | i | i | i | i
C[C@H](CO)N1C[C@H](C)[C@H](CN(C)Cc2ccc(Cl)c(Cl)c2)Oc2c(NS(=O)(=O)c3ccc(Cl)cc3)cccc2C1=O | 91.1[16.7 µM] | nt | i | nt | i
COc1ccc(CN(C)C[C@H]2OCCCC[C@@H](C)Oc3ccc(NC(=O)Nc4ccc5c(c4)OCO5)cc3C(=O)N([C@@H](C)CO)C[C@H]2C)cc1 | i | i | i | nt | 32
Cc1noc(C)c1S(=O)(=O)N(C)C[C@@H]1Oc2ccc(NC(=O)NC3CCCCC3)cc2CC(=O)N([C@H](C)CO)C[C@@H]1C | 78[16.7 µM] | i | i | nt | i
NC1=C(Cl)C(=O)c2ccccc2C1=O | i | i | nt | nt | i
COc1ccc(CC2=C(O)c3ccccc3C(=O)C2=O)cc1 | i | i | i | i | i
CSc1nc(NCc2ccco2)c2sc3nc(C(C)C)c4c(c3c2n1)CC(C)(C)OC4 | i | nt | i | nt | nt
COc1cccc(-c2nn(C)c3sc(C(=O)NCCCN(C)Cc4ccccc4)cc23)c1 | i | nt | i | i | i
COc1cc(OC)c2c(-c3ccccc3)cc(=O)oc2c1C(CCN1CCN(c2ccccc2)CC1)c1ccc(N(C)C)cc1 (stereo not given) | i | i | i | nt | i
Cc1cc(C)cc(N(C(=O)C(F)(F)F)C(C(=O)NC2CCCCC2)c2cccs2)c1 (stereo not given) | i | 47 | i | i | nt
Cn1c(=O)c2cc(S(=O)(=O)NCCC(=O)NCc3ccccc3Cl)ccc2n(C)c1=O | i | i | 46.6 | i | nt
CCOc1ccc(CCNC(=O)CCNC(=O)c2ccco2)cc1OCC | i | 91.8 | i | i | i
CC(C)CCN1CCC(N)=NC1=O | i | i | i | i | i
COc1ccc(-c2cc3ccccc3oc2=O)cc1NC(=S)NC(=O)c1ccc2c(c1)OCCO2 | i | 94 | i | i | nt
C[C@@H]1CN([C@H](C)CO)S(=O)(=O)c2ccc(C3=CCCC3)cc2O[C@@H]1CN(C)S(=O)(=O)c1ccc(F)cc1 | i | i | i | nt | i
Cc1ccc(N2C(=O)N3[C@H](c4ccc(Cl)cc4)[C@@H]4C(=O)N(C5CCCCC5)C(=O)[C@@H]4[C@]3(Cc3ccccc3)C2=O)cc1 | i | i | i | nt | i
CCC1CCCCN1S(=O)(=O)c1ccc(NC(=O)c2nc(S(C)(=O)=O)ncc2Cl)cc1 (stereo not given) | i | 72 | nt | i | i
